Shown are actives, neighbours in structure and some others; about 7.9% of the full set was active somewhere.
HT1080NT lethal = kills 2HG-producing HT-1080-NT fibrosarcoma cells | HT-1080-NT fibrosarcoma viability, CellTiter-Glo ATP luminescence, 48 h | Potency, µM (top dose mostly 46.1 µM), for inactives: top-dose activity, negative = less viability, usual class: cytotoxic | hit rate 1.6% among 360,000 | AID 686970;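 further: NT is the 2HG producing partner of a matched IDH1 knockdown line; 0% = DMSO-treated cells and -100% = media-only wells without cells; nearly all actives have a fitted effect of over 55% in size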
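Toxicity toward the 2HG-producing NT line was scored as %Activity, normalised to DMSO and no-cell wells, from CellTiter-Glo luminescence after 48 hours' treatment.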
KB-3-1 tox = KB-3-1 parental cell cytotoxicity; Potency, µM (titrated, usually from 46.1 µM), usual class: cytotoxic; KB-3-1 viability, CellTiter-Glo ATP luminescence, 72 h; hit rate 1.4% among 400,000; further: on the % scale 0 is the no-effect control and ±100 the full control effect; nearly all actives have a fitted effect of over 60% in size
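Cells are dispensed, compounds pinned in, plates held at 37 °C for 72 h, then CellTiter-Glo is added and luminescence read after 10 minutes. Cell line: parental KB-3-1 in phenol-red-free DMEM, 10% FBS.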
MCF10A rereplic = inducers of DNA re-replication in MCF 10A breast cells. MCF 10A DNA re-replication, Hoechst nuclear intensity, 48 h. Potency, µM (titrated, usually from 46.1 µM), inactives show at the top dose activity, positive = re-replication, usual class: activators. hit rate 2.9% among 350,000. AID 624296; further: % of control where 0% means no effect; nearly all actives have a fitted effect of over 50% in size
KB-V1 cytotox = KB-V1 MDR subline cytotoxicity; KB-V1 MDR cells viability, CellTiter-Glo, 72 h; Potency, µM (series often up to 46.1 µM), hits mostly cytotoxic; hit rate 3.4% among 400,000; AID 1347076; further: on the % scale 0 is the no-effect control and ±100 the full control effect; nearly all actives have a fitted effect of over 60% in size
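Potencies derive from concentration-effect curves fitted to normalized luminescence (CellTiter-Glo) of KB-V1 cells treated for 72 h at 37 degrees C in phenol-red-free DMEM containing 10% FBS.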
SW480 rerep = induces DNA re-replication in SW480 colon adenocarcinoma cells; SW480 DNA re-replication, Hoechst DNA content imaging, 48 h; Potency, µM (titrated, usually from 46.1 µM), without a hit: top-dose re-replication activation, actives largely listed as activators; hit rate 1.8% among 340,000; further: % of control where 0% means no effect; nearly all actives have a fitted effect of over 55% in size
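Per well, 250 cells were exposed to pinned compound for 48 hr. Nuclear DNA was visualised with Hoechst (40 min, 37 C) and total object intensity recorded by fluorescence scanning.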
HT1080 IDH1KD tx = kills HT-1080 cells with IDH1 knockdown | HT-1080 IDH1 knockdown viability, ATP luminescence, 48 h | Potency, µM (doses to about 46.1 µM), for inactives: at the top dose activity, negative = toxicity, actives largely listed as cytotoxic | hit rate 2% among 360,000 | AID 686971;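 further: 0% = DMSO wells and -100% = cell-free medium wells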
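% activity derives from luminescence (CellTiter-Glo), normalised to DMSO and no-cell wells. HT-1080-IDH1KD cells, 750/well, had 48 h compound exposure at 37 °C.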
Starred values were filed as active, the others as inactive; i = inactive; ? = inconclusive; nt = no result shown. The call rests on the fitted dose curve; in most records, active means well fitted curve in the direction sought with a large enough effect; inconclusive means small, poorly fitted or top-dose-only effect, or another doubt; inactive means no such curve, though single readings can be large; an effect the other way counts as inactive or inconclusive. Potency means the concentration at half of the fitted maximal effect.

SMILES | HT1080NT lethal | KB-3-1 tox | MCF10A rereplic | KB-V1 cytotox | SW480 rerep | HT1080 IDH1KD tx
O=C(NCCc1ccc(Cl)cc1)c1cccn1-c1nnc(N2CCCCC2)s1 | nt | i | nt | i | nt | nt
CCn1c(-c2cc3ccccc3cc2O)n[nH]c1=S | -3% | ? | 4% | 21µM* | 4% | -21%
COC(=O)c1ccc(NS(=O)(=O)c2ccc3[nH]c4c(c3c2)CCCC4)cc1 | nt | i | nt | i | nt | nt
COC(=O)c1ccc(CNC(=O)Cn2cnc3c(NCc4ccccc4)ncnc32)cc1 | -20% | ? | 26% | i | 0% | -18%
COc1ccc2cc(-c3ccn[nH]3)ccc2c1 | -11% | 7.3µM* | 13% | ? | 1% | -10%
CCOc1ccc(Nc2nc3c(S(=O)(=O)c4ccc(CC)cc4)nnn3c3ccc(Cl)cc23)cc1 | nt | i | nt | i | nt | nt
CC(=O)N1c2ccc(S(=O)(=O)N3CCC(C(=O)Nc4cccc(Cl)c4)CC3)cc2CC1C (configuration not stated) | -2% | ? | 0% | i | 10% | ?
CCOC(=O)C1=C(C)N(c2ccc(OCC)cc2)C(=O)/C1=C\c1ccco1 | 0% | i | 16µM* | i | 17% | ?
COC(=O)[C@@]12C[C@@H](CC(=O)NCC34CC5CC(CC(C5)C3)C4)C(=O)N(Cc3ccccc3)C1=CCC(C)(C)C2 | ? | ? | nt | 23µM* | nt | ?
COc1cc(OC)cc(C(=O)Nc2nnc(Cc3ccc(OC)c(OC)c3)s2)c1 | -12% | i | 4% | i | -1% | 0%
COc1cccc(-c2nn(C)c3sc(C(=O)NCCc4ccc(Cl)cc4)cc23)c1 | nt | i | nt | i | nt | nt
Cc1ccc2[nH]c(C)cc(=S)c2c1 | ? | ? | 23µM* | ? | 21µM* | 23µM*
COc1ccc(-n2c(=O)c3c4c(sc3n3cnnc23)CC(C)CC4)cc1 (configuration not stated) | 2% | i | 3% | i | 0% | -2%
O=[N+]([O-])c1cc([N+](=O)[O-])c(N2CCCCCC2)cc1NCCO | -14% | i | 23% | 9.2µM* | 27% | ?
CCCCOCCCNS(=O)(=O)c1ccccc1 | 0% | i | ? | i | 0% | -2%
Cn1c(=O)c2c(nc(Cl)n2Cc2ccncc2)n(C)c1=O | 5% | i | 23% | i | ? | 2%
CC(C)(C)C1CCc2onc(C(=O)Nc3cnn(Cc4ccc(F)cc4)c3)c2C1 (configuration not stated) | -17% | i | ? | 2.6µM* | ? | ?
O=C(Nc1ccc2c(c1)OCCO2)C(c1ccnc2ccccc12)N1CCC(Cc2ccccc2)CC1 (configuration not stated) | -17% | i | nt | i | nt | -14%
COc1ccc(OC)c(CCNC(=O)CS(=O)(=O)Cc2nc(-c3ccccc3C)oc2C)c1 | 3% | ? | 6% | 6.5µM* | -3% | 1%
Clc1cccc(-c2ccc(/C=N/n3cnnc3)o2)c1Cl | 7% | 6.5µM* | 1% | 1.6µM* | -3% | 8%
CC(=O)Nc1ccc(NC(=O)c2ncoc2-c2ccco2)cc1 | nt | i | nt | i | nt | nt
COc1ccc(/C(C)=N/NC(=O)c2cc(-c3cccnc3)nc3ccccc23)cc1 | 9% | i | -2% | i | -3% | 9%
Cc1cc(C(=O)Nc2cnn(Cc3ccc(Cl)cc3Cl)c2)no1 | -13% | i | 13% | 13µM* | -1% | -29%
CC(C)CC(c1nnnn1CC1CCCO1)N1CCN(c2cccc(Cl)c2)CC1 (configuration not stated) | 2% | ? | ? | i | ? | 0%
Cc1cccc(NC(=O)CN2C(=O)S/C(=C\c3ccc(-c4cccc(C(=O)O)c4C)o3)C2=O)c1 | 5% | i | 23µM* | i | ? | 7%
SMILES | HT1080NT lethal | KB-3-1 tox | MCF10A rereplic | KB-V1 cytotox | SW480 rerep | HT1080 IDH1KD tx
Cc1ccc(OCC(=O)Nc2nnc(SCc3cc(=O)c4ccccc4[nH]3)s2)cc1 | nt | i | nt | i | nt | nt
CCCCCCN1C=C/C(=C\C=C(C#N)C#N)c2ccccc21 | -3% | 16µM* | -3% | ? | -7% | -15%
COc1ccc(Oc2nc3c(c(=O)n(C)c(=O)n3C)n2Cc2ccccc2Cl)cc1 | nt | i | nt | i | nt | nt
Cc1ccc2oc(=O)c3cc(C(=O)Nc4ccc(F)cc4F)sc3c2c1 | nt | i | nt | ? | nt | nt
COc1cc(Nc2ccccc2Cl)c([N+](=O)[O-])nc1[N+](=O)[O-] | ? | i | ? | i | 4.6µM* | ?
CCOC(=O)c1sc(N)c(C(=O)Nc2ccccc2OC)c1C | ? | ? | 10µM* | 10µM* | 16µM* | 7.3µM*
O=C(NCc1ccccc1)c1nc(S(=O)(=O)Cc2ccccc2)ncc1Cl | ? | i | ? | i | -18% | ?
O=C(NCc1ccco1)c1sc(=S)n2c1[nH]c(=O)c1ccccc12 | -26% | ? | ? | 21µM* | 2% | ?
COc1ccc(C2=NN(C(=O)CN3CCCCC3)C(c3ccc(C)cc3)C2)cc1 (configuration not stated) | 0% | i | -3% | ? | -10% | -17%
CCOCCCNC(=O)C1CCN(S(=O)(=O)c2c(C)noc2/C=C\c2ccc(OC)cc2)CC1 | 0% | i | 11% | 18µM* | 5% | 3%
COCCNc1nc(NCCOc2ccccc2)c2sc(-c3ccccc3)cc2n1 | 15µM* | i | nt | ? | nt | 23µM*
CC(=O)OC[C@H]1O[C@@H](n2ncc(=O)[nH]c2=O)[C@H](OC(C)=O)[C@@H]1OC(C)=O | -8% | 3.3µM* | -12% | 8.2µM* | ? | ?
Cc1cc2ccccc2c[n+]1C1CCCCC1 | nt | 4.6µM* | nt | i | nt | nt
O=C(COc1ccc(Br)cc1)NCCCNC(=O)c1cccnc1 | ? | i | 7% | i | 49% | 10µM*
Cc1ccccc1Nc1nc(N)nc(COC(=O)c2cccc(S(=O)(=O)N(C)C)c2)n1 | 6% | i | ? | 18µM* | 2% | 7%
COc1ccc(CNC(=O)c2cc3ccccn3n2)c(OC)c1 | nt | i | nt | i | nt | nt
O=C(NCC1CCCO1)[C@@H]1CSC2c3ccccc3C(=O)N21 (some centres not stated) | 17% | i | 1% | ? | -3% | 15%
NC(Cc1ccc(C(F)(F)F)cc1)c1csc(Nc2ccccn2)n1 (configuration not stated) | 21µM* | i | nt | i | nt | ?
CC(C)c1ccc(C2C3=C(COC3=O)Nc3cc4c(cc32)OCO4)cc1 (configuration not stated) | 1.5µM* | 0.73µM* | ? | 1.2µM* | ? | 1.6µM*
